# From PubChem BioAssay AID1159580 (chemical genetic matrix, 2015)
# Among all 5,500 compounds or so, about 2,000 (36%) were called active. Not shown: some 18% with an inconclusive outcome. Some of the results follow. A number with no mark means an inactive call. Cut-off read from the data, not from the text of the source: active = normalized growth mostly below about 0.91 (no sharp cut-off); inconclusive = no clear call, values can overlap the other calls; inactive = mostly above about 0.92.
# Assay: chemical genetic growth profiling, strain panel (AID 1159580);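 note: tested at 20 µM; growth read once vehicle control cultures reached saturation at 30 °C; 1 = growth at the plate median or of vehicle wells; lower values mean less growth of the strain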
# Details: growth OD
structure (smiles),measurement,setting,value
COP(=S)(OC)SCn1nnc2ccccc2c1=O,normalized growth,"S. cerevisiae deletion strains, locus YJR075W, strain HOC1, hits give low values",0.975
same,normalized growth,"S. cerevisiae deletion strains, locus YKL009W, strain mrt4, hits give low values",0.866 (active)
same,normalized growth,"S. cerevisiae deletion strains, locus YKL068W, hits give low values",0.995
same,normalized growth,"S. cerevisiae deletion strains, locus YKL085W, strain MDH1 (second series), hits give low values",0.985
same,normalized growth,"S. cerevisiae deletion strains, locus YKL085W, strain MDH1, hits give low values",0.985
same,normalized growth,"S. cerevisiae deletion strains, locus YKL160W, strain elf1, hits give low values",0.989
same,normalized growth,"S. cerevisiae deletion strains, locus YKL190W, strain CNB1, hits give low values",0.976
same,normalized growth,"S. cerevisiae deletion strains, locus YKR001C, strain vps1, hits give low values",0.969
same,normalized growth,"S. cerevisiae deletion strains, locus YKR026C, strain gcn3, hits give low values",1.01
same,normalized growth,"S. cerevisiae deletion strains, locus YKR091W, strain srl3, hits give low values",1.01
same,normalized growth,"S. cerevisiae deletion strains, locus YLL001W, strain dnm1, hits give low values",1.01
same,normalized growth,"S. cerevisiae deletion strains, locus YLL026W, hits give low values",0.999
same,normalized growth,"S. cerevisiae deletion strains, locus YLL041C, strain sdh2, hits give low values",1
same,normalized growth,"S. cerevisiae deletion strains, locus YLR027C, strain aat2, hits give low values",0.996
same,normalized growth,"S. cerevisiae deletion strains, locus YLR039C, strain RIC1, hits give low values",0.974
same,normalized growth,"S. cerevisiae deletion strains, locus YLR058C, strain SHM2, hits give low values",0.971
same,normalized growth,"S. cerevisiae deletion strains, locus YLR102C, strain apc9, hits give low values",0.98
same,normalized growth,"S. cerevisiae deletion strains, locus YLR113W, strain HOG1, hits give low values",1.01
same,normalized growth,"S. cerevisiae deletion strains, locus YLR221C, strain rsa3, hits give low values",0.971
same,normalized growth,"S. cerevisiae deletion strains, locus YLR258W, strain gsy2, hits give low values",1
same,normalized growth,"S. cerevisiae deletion strains, locus YLR262C, strain YPT6 (second series), hits give low values",0.96
same,normalized growth,"S. cerevisiae deletion strains, locus YLR262C, strain YPT6, hits give low values",0.941
same,normalized growth,"S. cerevisiae deletion strains, locus YLR268W, strain sec22, hits give low values",0.963
same,normalized growth,"S. cerevisiae deletion strains, locus YLR320W, strain mms22, hits give low values",1
same,normalized growth,"S. cerevisiae deletion strains, locus YLR330W, strain CHS5, hits give low values",0.981
same,normalized growth,"S. cerevisiae deletion strains, locus YLR342W, strain FKS1 (second series), hits give low values",0.921
same,normalized growth,"S. cerevisiae deletion strains, locus YLR342W, strain FKS1, hits give low values",0.986
same,normalized growth,"S. cerevisiae deletion strains, locus YLR357W, strain rsc2, hits give low values",0.885
same,normalized growth,"S. cerevisiae deletion strains, locus YLR370C, strain arc18, hits give low values",1.02
same,normalized growth,"S. cerevisiae deletion strains, locus YLR371W, strain rom2, hits give low values",0.98
same,normalized growth,"S. cerevisiae deletion strains, locus YLR384C, strain iki3, hits give low values",0.993
same,normalized growth,"S. cerevisiae deletion strains, locus YLR418C, strain cdc73, hits give low values",0.985
same,normalized growth,"S. cerevisiae deletion strains, locus YML016C, strain PPZ1, hits give low values",0.981
same,normalized growth,"S. cerevisiae deletion strains, locus YML032C, strain rad52, hits give low values",0.977
same,normalized growth,"S. cerevisiae deletion strains, locus YML120C, strain ndi1, hits give low values",1.01
same,normalized growth,"S. cerevisiae deletion strains, locus YML124C, strain tub3, hits give low values",0.999
same,normalized growth,"S. cerevisiae deletion strains, locus YMR058W, strain fet3, hits give low values",0.974
same,normalized growth,"S. cerevisiae deletion strains, locus YMR078C, strain ctf18, hits give low values",0.981
same,normalized growth,"S. cerevisiae deletion strains, locus YMR125W, strain sto1, hits give low values",1.01
same,normalized growth,"S. cerevisiae deletion strains, locus YMR129W, hits give low values",1.01
same,normalized growth,"S. cerevisiae deletion strains, locus YMR205C, strain PFK2, hits give low values",1.03
same,normalized growth,"S. cerevisiae deletion strains, locus YMR223W, strain ubp8, hits give low values",0.962
same,normalized growth,"S. cerevisiae deletion strains, locus YMR231W, strain pep5, hits give low values",0.969
same,normalized growth,"S. cerevisiae deletion strains, locus YMR263W, strain SAP30, hits give low values",0.95
same,normalized growth,"S. cerevisiae deletion strains, locus YMR307W, strain GAS1, hits give low values",0.993
same,normalized growth,"S. cerevisiae deletion strains, locus YNL067W, strain RPL9B, hits give low values",0.941
same,normalized growth,"S. cerevisiae deletion strains, locus YNL071W, strain lat1, hits give low values",0.98
same,normalized growth,"S. cerevisiae deletion strains, locus YNL128W, strain TEP1, hits give low values",0.954
same,normalized growth,"S. cerevisiae deletion strains, locus YNL153C, strain GIM3, hits give low values",0.974
same,normalized growth,"S. cerevisiae deletion strains, locus YNL183C, strain NPR1, hits give low values",0.891
same,normalized growth,"S. cerevisiae deletion strains, locus YNL209W, strain ssb2, hits give low values",1.01
same,normalized growth,"S. cerevisiae deletion strains, locus YNL233W, strain BNI4, hits give low values",0.975
same,normalized growth,"S. cerevisiae deletion strains, locus YNL248C, strain rpa49, hits give low values",0.951
same,normalized growth,"S. cerevisiae deletion strains, locus YNL250W, strain rad50, hits give low values",0.978
same,normalized growth,"S. cerevisiae deletion strains, locus YNL271C, strain bni1, hits give low values",0.977
same,normalized growth,"S. cerevisiae deletion strains, locus YNL298W, strain CLA4, hits give low values",0.959
same,normalized growth,"S. cerevisiae deletion strains, locus YNL307C, strain MCK1, hits give low values",0.995
same,normalized growth,"S. cerevisiae deletion strains, locus YNL322C, strain KRE1 (second series), hits give low values",1
same,normalized growth,"S. cerevisiae deletion strains, locus YNL322C, strain KRE1, hits give low values",0.979
same,normalized growth,"S. cerevisiae deletion strains, locus YNR049C, strain mso1, hits give low values",1.01
same,normalized growth,"S. cerevisiae deletion strains, locus YNR052C, strain pop2, hits give low values",0.99
same,normalized growth,"S. cerevisiae deletion strains, locus YOL006C, strain TOP1, hits give low values",0.829
same,normalized growth,"S. cerevisiae deletion strains, locus YOL012C, strain htz1",1.5
same,normalized growth,"S. cerevisiae deletion strains, locus YOL147C, strain pex11, hits give low values",0.99
same,normalized growth,"S. cerevisiae deletion strains, locus YOR001W, strain rrp6, hits give low values",0.973
same,normalized growth,"S. cerevisiae deletion strains, locus YOR061W, strain CKA2, hits give low values",0.955
same,normalized growth,"S. cerevisiae deletion strains, locus YOR069W, strain VPS5, hits give low values",0.992
same,normalized growth,"S. cerevisiae deletion strains, locus YOR070C, strain gyp1, hits give low values",0.986
same,normalized growth,"S. cerevisiae deletion strains, locus YOR080W, strain dia2, hits give low values",0.998
same,normalized growth,"S. cerevisiae deletion strains, locus YOR083W, strain WHI5, hits give low values",0.976
same,normalized growth,"S. cerevisiae deletion strains, locus YOR106W, strain vam3, hits give low values",0.918
same,normalized growth,"S. cerevisiae deletion strains, locus YOR136W, strain idh2, hits give low values",1.01
same,normalized growth,"S. cerevisiae deletion strains, locus YOR144C, strain elg1, hits give low values",0.988
same,normalized growth,"S. cerevisiae deletion strains, locus YOR184W, strain ser1, hits give low values",0.951
same,normalized growth,"S. cerevisiae deletion strains, locus YOR231W, strain MKK1, hits give low values",0.985
same,normalized growth,"S. cerevisiae deletion strains, locus YOR265W, strain rbl2, hits give low values",1
same,normalized growth,"S. cerevisiae deletion strains, locus YOR270C, strain vph1, hits give low values",0.858
same,normalized growth,"S. cerevisiae deletion strains, locus YOR290C, strain snf2, hits give low values",0.976
same,normalized growth,"S. cerevisiae deletion strains, locus YOR316C, strain cot1, hits give low values",0.971
same,normalized growth,"S. cerevisiae deletion strains, locus YPL051W, strain arl3, hits give low values",0.973
same,normalized growth,"S. cerevisiae deletion strains, locus YPL055C, strain LGE1, hits give low values",0.951
same,normalized growth,"S. cerevisiae deletion strains, locus YPL078C, strain atp4, hits give low values",0.992
same,normalized growth,"S. cerevisiae deletion strains, locus YPL106C, strain sse1, hits give low values",1.02
same,normalized growth,"S. cerevisiae deletion strains, locus YPL240C, strain hsp82, hits give low values",1.01
same,normalized growth,"S. cerevisiae deletion strains, locus YPL241C, strain CIN2, hits give low values",0.978
same,normalized growth,"S. cerevisiae deletion strains, locus YPL256C, strain CLN2, hits give low values",1
same,normalized growth,"S. cerevisiae deletion strains, locus YPR119W, strain clb2, hits give low values",0.994
same,normalized growth,"S. cerevisiae deletion strains, locus YPR141C, strain kar3, hits give low values",0.969
same,normalized growth,"S. cerevisiae deletion strains, locus YPR163C, strain tif3, hits give low values",0.99
same,normalized growth,"S. cerevisiae deletion strains, locus YPR167C, strain met16, hits give low values",0.981
same,normalized growth,"S. cerevisiae deletion strains, strain wtn01, hits give low values",0.981
same,normalized growth,"S. cerevisiae strains, strain wild type, hits give low values",0.977
